Experimental data from PubChem BioAssay AID1986 (Sanford-Burnham Center for Chemical Genomics, 2009).
About 890 (0.31%) of roughly 290,000 compounds were called active. Cut-off read from the data, not from the text of the source: active = inhibition mostly above about 52% (no sharp cut-off); inactive = mostly below about 76%. The full list was thinned out, with actives kept by preference.

Experiment: cell-free HIV fusion peptide-binding blockers – biochemical, uHTS, fluorescence dequenching, primary screen (AID 1986)
Conditions: 30 min, stronger effect = higher value
[1] = measured here: repeat confirmation average inhibition, at 18.6 µM

SMILES	inhibition (at 20 µM)	inhibition [1]
CCCn1c(=O)c2ccccc2n2c(SCN3C(=O)c4ccccc4C3=O)nnc12	0.3% (inactive)	
CCN1CCN(c2cc(N3CCN(C(=O)c4ccco4)CC3)c3c4c(onc24)-c2ccccc2C3=O)CC1	10.6% (inactive)	
COc1ccc(C2(C(=O)NCCCN(C)C)CCOCC2)cc1	2.4% (inactive)	
CSC1=NSC2=NC(=O)/C(=C/c3coc4ccc(O)cc4c3=O)C(=N)N12	57.5% (active)	
COc1cc2c(cc1NC(=S)NC(=O)/C=C/c1ccc(OC)c(OC)c1)oc1ccccc12	1.2% (inactive)	
CC(C)N1CCc2c(sc(NC(=O)Cc3ccccc3)c2C#N)C1	-0.4% (inactive)	
CN(C)c1ccc(N=Cc2nc(-c3ccccc3)oc2O)cc1	84.5% (active)	132%
O=C(N/N=C\c1ccc2c(c1)OCO2)c1ccc(Cn2cc(Br)c([N+](=O)[O-])n2)o1	-2.8% (inactive)	
CCN1C(=O)/C(=C\c2ccc(-c3cccc(C(=O)OC)c3)o2)SC1=Nc1ccc(C(=O)O)cc1	51.6% (inactive)	8.6%
Cc1cccc(C)c1NC(=O)CN(C)C(=O)c1ccccc1C(=O)N(C)Cc1ccccc1	-1.3% (inactive)	
O=C(O)C(Cc1ccccc1)N1C(=O)/C(=C/c2ccccc2)SC1=S (stereo not drawn)	21.1% (inactive)	
C=Cn1cc[n+](CC(=O)c2ccc(OC)cc2)c1	-0.9% (inactive)	
O=Cc1ccc(-c2cccc(C(=O)O)c2)o1	2.4% (inactive)	
N#C/C(=N\Nc1cccc([N+](=O)[O-])c1)C(=O)c1ccc(Br)cc1	63.4% (active)	
Cc1onc(-c2c(Cl)cccc2Cl)c1C(=O)Nc1nccs1	-1% (inactive)	
COc1cccc(/C=N/NC(=O)c2oc3nc(-c4ccccc4)cc(-c4ccco4)c3c2N)c1	54.2% (active)	55.5%
COc1ccc(C2NC(=O)c3ccccc3O2)cc1 (stereo not drawn)	-1.3% (inactive)	
O=C(Nc1nnc(-c2cccc(F)c2)s1)Nc1ccccc1F	0.6% (inactive)	
O=C1C=C(Nc2ccc(Cl)cc2)C(=O)N1c1ccc(Cl)cc1	54.8% (active)	

SMILES	inhibition (at 20 µM)	inhibition [1]
CSc1ccc(S(=O)(=O)N2CCC(C(=O)NCC3CCCO3)CC2)cc1 (stereo not drawn)	-1.2% (inactive)	
O=C(Nc1cccc(C(=O)N2CCCCC2)c1)c1ccccc1Br	-1.4% (inactive)	
CCOc1cc(/C=C2\C(=N)N3N=C(N4CCCCC4)SC3=NC2=O)ccc1OC(=O)c1ccco1	20.5% (inactive)	
Cc1onc(-c2ccccc2Cl)c1C(=O)N1CCCc2ccccc21	-0.5% (inactive)	
Cc1ccc2c(c1)c(/C=C/c1cc[n+](C)cc1)c(C)n2C	159% (inactive)	
CSCC(C)N1CCC(Oc2cccc(C(=O)NCc3ccccn3)c2)CC1 (stereo not drawn)	17% (inactive)	
N#Cc1cccn1-c1nccs1	-0.8% (inactive)	
COCc1cc(C)n(CC(=O)Nc2c(C)cccc2C)c(=O)c1C#N	0.1% (inactive)	
N#C/C(=C\c1ccc(-c2ccc([N+](=O)[O-])cc2)o1)C(=O)Nc1nc(-c2cccs2)cs1	-1.7% (inactive)	
CN1CC=C2C(C#N)=C(N)C(C#N)(C#N)[C@H](c3cccs3)[C@H]2C1	25.9% (inactive)	
CCOc1ccc(/C=C2\N=C(c3cccs3)OC2=O)cc1OC	6.4% (inactive)	
Cc1nn(-c2ccccc2)c(N2CCCC2)c1/C=N/Nc1ccc(S(=O)(=O)Nc2ccccc2)cc1[N+](=O)[O-]	-3.9% (inactive)	
O=C(O)c1ccc(/C=C2\CCCc3c2nc2ccccc2c3C(=O)O)cc1	4.2% (inactive)	
CCn1cc(C(=O)NCCc2ccccc2C)c(=O)c2ccc(C)nc21	-1.3% (inactive)	
COc1ccc2c(=O)cc(-c3ccccc3F)oc2c1	-1.9% (inactive)	
Cc1cc(/C=C(/C#N)c2nc3ccccc3[nH]2)c(C)n1-c1cc(C(=O)O)cc(C(=O)O)c1	63.6% (inactive)	40.2%
Cc1cc(C)c2nc(-c3ccccn3)cc(C(=O)Nc3ccc(S(=O)(=O)Nc4cc(C)on4)cc3)c2c1	59% (inactive)	21.6%
N#Cc1c(-c2cccc(Br)c2)cc(-c2ccco2)[nH]c1=O	81.5% (active)	
O=C(COC(=O)c1ccc2c(c1)C(=O)N(Cc1ccco1)C2=O)NCC(F)(F)F	1.5% (inactive)	

SMILES	inhibition (at 20 µM)	inhibition [1]
CCOc1ccc(N(C(=O)c2snc(C(N)=O)c2N)C(CC)C(=O)NC2CCCC2)cc1 (stereo not drawn)	1.8% (inactive)	
O=C(c1sc2ccccc2c1Cl)N1CCN(CCc2ccccn2)CC1	-0.9% (inactive)	
O=C(O)CCCN1C(=O)/C(=C/c2cn(-c3ccccc3)nc2-c2cccs2)SC1=S	79.6% (active)	142%
COc1ccc(NS(=O)(=O)c2cccc(NC(=O)NC3CCCCC3)c2)cc1	2% (inactive)	
Cc1ccc(NC(=O)CN2C(=O)S/C(=C/c3ccc(-c4cc(C(=O)O)ccc4C)o3)C2=O)cc1C	63.2% (inactive)	35.6%
Cc1ccc(C=C2C(Cl)=C(Cl)C(Cl)=C2Cl)cc1	53.9% (active)	
Cc1ccc(C)c(S(=O)(=O)N2CCN(C(=O)c3ccc(N4CCCC4)c([N+](=O)[O-])c3)CC2)c1	0.3% (inactive)	
N#Cc1c(C(F)(F)F)cc(-c2ccccc2)nc1SCc1nc(N)nc(N2CCOCC2)n1	66.7% (active)	
O=C(CSc1n[nH]c(=O)[nH]c1=O)NC1CCCCC1	-0.2% (inactive)	
CCCn1c(=O)c2sccc2n2c(CCCC(=O)NCc3cccnc3)nnc12	-1.5% (inactive)	
CCc1cccc(NC(=O)CCS(=O)(=O)c2cc3c(cc2C)NC(=O)CO3)c1	0.8% (inactive)	
Oc1oc(-c2ccccc2)nc1C=Nc1ccccc1	-1.4% (inactive)	
CCN(CC)S(=O)(=O)c1ccc(O)c(C(=O)OCC(=O)Nc2ccc(OC(F)(F)F)cc2)c1	-1.8% (inactive)	
CCOc1cc(/C=N/NC(=O)CN2CCOCC2)ccc1OCc1ccc(Cl)cc1	0.5% (inactive)	
Cc1ccc(CCNC(=O)c2nnc(CS(=O)(=O)c3ccccc3)o2)cc1	-0.3% (inactive)	
Cc1ccc(NC(=O)c2cc([N+](=O)[O-])ccc2NCc2cccnc2)cc1	-0.6% (inactive)	
O=C(OCC1O[C@@H](OC(=O)c2cc(O)c(O)c(O)c2)[C@@H](OC(=O)c2cc(O)c(O)c(O)c2)[C@@H](OC(=O)c2cc(O)c(O)c(O)c2)[C@@H]1OC(=O)c1cc(O)c(O)c(O)c1)c1cc(O)c(O)c(O)c1 (stereo partly drawn)	56% (active)	
CCc1nnc(NC(=O)C2Cc3ccccc3C(=O)O2)s1 (stereo not drawn)	-3.6% (inactive)	
